Data: PubChem BioAssay (NCATS)
Inconclusive results are not listed. A call without a number means that no potency is given here. Calls of active or inactive are those of the source. Calls follow the shape of the dose curve; as a rule, active = well fitted cell-killing curve with a large enough effect; inconclusive = small, poorly fitted or top-dose-only effect; inactive = flat fitted curve, though single readings scatter.

Experiment: Cell Viability - LYMP2-022 (AID 987); also: nearly all actives have a fitted effect of over 55% in size
Conditions: LYMP2-022 lymphoblastoid cell viability; series mostly up to 92.2 µM
Outline: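 Human lymphoblastoid cells, 2500/well, preincubated 5 hr at 37 C, then exposed to compounds over a concentration range for 24 hr at 37 C in complete medium. Viability read as intracellular ATP by CellTiter-Glo luminescence after 30 min at room temperature; AC50 from Hill fits.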
Potency is read from the fitted curve at half-maximal effect.

| Structure (SMILES) | Potency |
| --- | --- |
| C=CCn1c(=O)n(CC=C)c(=O)n(CC=C)c1=O | inactive |
| Nc1nc(-c2ccccc2)cs1 | inactive |
| CCCCC/C=C/C=C/C=O | 50.1 µM (active) |
| Cc1ccc(C(=O)O)cc1 | inactive |
| O=C(O)c1ccccc1[N+](=O)[O-] | inactive |
| Nc1cccc(N)c1 | inactive |
| CN(C)c1cccc(O)c1 | inactive |
| O=C(O)c1ccc(C(=O)O)cc1 | inactive |
| NCCCCCCN | inactive |
| CC(C)(C)OCC1CO1 (stereo not given) | inactive |
| Cc1cc(C2(c3cc(C)c(O)cc3C)OS(=O)(=O)c3ccccc32)c(C)cc1O | inactive |
| Cc1ccccc1C(=O)O | inactive |
| COc1cccc(N)c1 | inactive |
| CCCCC(CC)CO (stereo not given) | inactive |
| O=[N+]([O-])c1ccccc1CCO | inactive |
| COCCOC(=O)c1ccccc1C(=O)OCCOC | inactive |
| O=C(O)c1cccc([N+](=O)[O-])c1 | inactive |
| CCCCCNCCCCC | inactive |
| CCCCOCCOCCSC#N | inactive |

| Structure (SMILES) | Potency |
| --- | --- |
| CC1(N)CCC(C(C)(C)N)CC1 (stereo not given) | inactive |
| CCCCC(CC)CNCC(CC)CCCC (stereo not given) | inactive |
| Nc1nc(CC(=O)O)cs1 | inactive |
| N#Cc1ccccc1 | inactive |
| O=[N+]([O-])c1ccc(Cl)cc1Cl | inactive |
| C=CCCCCCCC=C | inactive |
| CC(O)COC(C)(C)C (stereo not given) | inactive |
| CC(C)C(C)C | inactive |
| CCN(C(=O)N(CC)c1ccccc1)c1ccccc1 | inactive |
| O=C(O)c1ccc(CO)o1 | inactive |
| Cc1ccc(C)o1 | inactive |
| O=CNc1ccccc1 | inactive |
| NS(=O)(=O)O | inactive |
| CC(=O)OCCC(C)C | inactive |
| Cc1cccc(Br)c1 | inactive |
| NC(=S)NNC(N)=S | inactive |
| Cc1cccc2cccnc12 | inactive |
| CC(=O)c1ccccn1 | inactive |
| CC1=C(/C=C/C(C)=C/C=C/C(C)=C\C=O)C(C)(C)CCC1 | 39.8 µM (active) |

Experiment: Cell Viability - LYMP2-024 (AID 988); also: nearly all actives have a fitted effect of over 60% in size
Conditions: LYMP2-024 lymphoblastoid cell viability; series mostly up to 92.2 µM
Outline: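 Human lymphoblastoid cells (2500/well) in complete medium were preincubated 5 hr at 37 C, then exposed to compounds for 24 hr at 37 C. Intracellular ATP was read by CellTiter-Glo luminescence; AC50 from Hill-equation fits of concentration-response data.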

| Structure (SMILES) | Potency |
| --- | --- |
| C=CCn1c(=O)n(CC=C)c(=O)n(CC=C)c1=O | inactive |
| Nc1nc(-c2ccccc2)cs1 | inactive |
| CCCCC/C=C/C=C/C=O | 50.1 µM (active) |
| Cc1ccc(C(=O)O)cc1 | inactive |
| O=C(O)c1ccccc1[N+](=O)[O-] | inactive |
| Nc1cccc(N)c1 | inactive |
| CN(C)c1cccc(O)c1 | inactive |
| O=C(O)c1ccc(C(=O)O)cc1 | inactive |
| NCCCCCCN | inactive |
| CC(C)(C)OCC1CO1 (stereo not given) | inactive |
| Cc1cc(C2(c3cc(C)c(O)cc3C)OS(=O)(=O)c3ccccc32)c(C)cc1O | inactive |
| Cc1ccccc1C(=O)O | inactive |
| COc1cccc(N)c1 | inactive |
| CCCCC(CC)CO (stereo not given) | inactive |
| O=[N+]([O-])c1ccccc1CCO | inactive |
| COCCOC(=O)c1ccccc1C(=O)OCCOC | inactive |
| O=C(O)c1cccc([N+](=O)[O-])c1 | inactive |
| CCCCCNCCCCC | inactive |
| CCCCOCCOCCSC#N | inactive |

| Structure (SMILES) | Potency |
| --- | --- |
| CC1(N)CCC(C(C)(C)N)CC1 (stereo not given) | inactive |
| CCCCC(CC)CNCC(CC)CCCC (stereo not given) | inactive |
| Nc1nc(CC(=O)O)cs1 | inactive |
| N#Cc1ccccc1 | inactive |
| O=[N+]([O-])c1ccc(Cl)cc1Cl | inactive |
| C=CCCCCCCC=C | inactive |
| CC(O)COC(C)(C)C (stereo not given) | inactive |
| CC(C)C(C)C | inactive |
| CCN(C(=O)N(CC)c1ccccc1)c1ccccc1 | inactive |
| Cc1ccc(C)o1 | inactive |
| O=CNc1ccccc1 | inactive |
| NS(=O)(=O)O | inactive |
| CC(=O)OCCC(C)C | inactive |
| Cc1cccc(Br)c1 | inactive |
| NC(=S)NNC(N)=S | inactive |
| Cc1cccc2cccnc12 | inactive |
| CC(=O)c1ccccn1 | inactive |
| CC1=C(/C=C/C(C)=C/C=C/C(C)=C\C=O)C(C)(C)CCC1 | 31.6 µM (active) |
